# Bioassay records as filed in PubChem.
# TLR4 MyD88 comp = inhibitors of human TLR4-MyD88 binding. O00206+Q99836. HeLa CL3-4 TLR4/MyD88 BLA complementation, FRET ratio. inhibition, % at 8.4 µM. actives 0.18% (n = 200,000). AID 861; in the data active = inhibition above about 25%;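 also: 0% = vehicle and 100% = reference inhibitor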
# m5-HT2A agonist = agonists of mouse serotonin 5-HT2A receptor (HTR2A); P35363; CHO-K1 mHTR2A beta-arrestin complementation, luminescence; percent of 30 µM serotonin response; activation, % at 7.6 µM; actives 0.66% (n = 360,000); AID 624169;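 active = activation above a run cutoff, the mean activation of all tested compounds plus 3 SD, cut at about 14% in these data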;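 also: 0% = plate median of compound wells and 100% = 30 µM serotonin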
# LANA-H2A inh = blocks KSHV LANA binding to histone H2A/H2B; actives 0.6% (n = 320,000); inhibition, % (no concentration beside the values); cell-free LANA-H2A/H2B peptide, fluorescence polarization; Q9QR71; in the data active = inhibition mostly above about 10%, no sharp cut-off; inactive = mostly below about 6.7%
# TLR9-MyD88 inh = TLR9-MyD88 interaction inhibition. CHO BLA complementation TLR9-MyD88, CCF4 FRET ratio. Q9NR96+Q99836. actives 0.21% (n = 340,000). inhibition, % at 4.98 µM;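 active = inhibition above the mean over all tested compounds plus 3 SD, cut at about 21% in these data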;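 also: 0% = DMSO only wells and 100% = clavulanate BLA inhibitor control wells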
# NOD2-RIPK2 inh = inhibitors of human NOD2-RIPK2 interaction; O43353; actives 0.38% (n = 360,000); CHO BLA complementation NOD2-RIPK2, CCF4 ratio; inhibition, % at 4.98 µM; in the data active = inhibition above about 21%;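 also: 0% = vehicle only and 100% = reference blocker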
# Rtt109 HAT inh = inhibitors of Candida albicans Rtt109/Vps75 histone acetyltransferase; Q5AAJ8; purified Rtt109/Vps75, ThioGlo CoA-SH fluorescence, 4 h; inhibition, % at 34.9 µM; actives 0.16% (n = 330,000); AID 540336;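 active = inhibition of at least 50% in every replicate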
# * marks the source's active call; other numbers are inactive results; . = no result shown; + = active, no number; ! = not confirmed by another sample. Only some compounds are listed: those with a hit (about 1.8% of all), similar ones and a draw of the others.
SMILES,TLR4 MyD88 comp,m5-HT2A agonist,LANA-H2A inh,TLR9-MyD88 inh,NOD2-RIPK2 inh,Rtt109 HAT inh
O=C1C(=Cc2cccn2-c2ccccc2)C(=O)c2ccccc21,-0.5,-1.2,127.0*,-6.9,-3.1,8.2
CC(C)N1CC2(CC(c3ccc(Cl)cc3Cl)=NO2)CN1C(=O)c1ccc(C(C)(C)C)cc1 (stereo unspecified),.,3.8,.,3.2,-3.0,.
CCCCC1Cc2[nH]c(=S)[nH]c(=O)c2C(c2ccc(Cl)cc2)O1 (stereo unspecified),.,1.3,.,.,0.7,.
COc1ccc(NC(=O)C2(C)CCN2Cc2ccc(OC(F)(F)F)cc2)cc1OC (stereo unspecified),.,2.6,.,.,-1.3,.
COc1cc(C)ccc1S(=O)(=O)NC(=O)C1(C)CCN1C(=O)c1ccc(C(F)(F)F)nc1C (stereo unspecified),.,3.4,.,.,0.9,.
COC/C=C/C1=CC2=CC(=O)C(C)(OC(=O)c3cnc4ccccc4n3)C(=O)C2=CN1CCN1CCOCC1 (stereo unspecified),.,12.1,17.8*,9.6,0.9,5.8
Cc1cc(C)cc(NC(=O)Nc2ccccc2N2CCCCC2)c1,.,0.8,11.8*,-3.3,1.8,-9.0
COCCOC(=O)C1=C(C)N(c2ccccc2)C(=S)NC1c1ccccc1C(F)(F)F (stereo unspecified),-26.0,-5.2,35.0*,9.0,0.9,2.7
COc1cc(NC(=O)COc2ccccc2)c(OC)cc1NC(C)=O,24.0,-0.1,14.3*,3.9,-2.1,1.2
CCOCC(=O)Nc1cc([N+](=O)[O-])ccc1OC,-10.4,2.6,22.4*,0.8,-2.5,5.0
Cc1cccn2c(CNCCc3ccccn3)c(C(=O)N3CCOCC3)nc12,.,-1.7,28.9*,-0.6,1.4,-7.1
O=C1CCCCC(=O)[C@H](O)C[C@H](COCc2ccccc2)O1,.,-1.2,.,.,3.5,.
CN(C(=O)c1cncc(Br)c1)C1C2CC3CC(C2)CC1C3 (stereo unspecified),.,7.8,2.8,0.8,-6.7,59.2*
CN(C(=O)CCc1nc(-c2ccccc2F)no1)c1ccccc1,-12.6,1.7,1.3,-49.7,-9.1,54.8*
O=C(NCCc1ccc(Cl)cc1)c1cnccn1,-4.0,1.9,+,4.0,6.0,-11.9
O=C(COC(=O)c1cncc(Br)c1)NCc1ccccc1,4.5,-0.4,0.6,-7.5,0.9,-5.5
Cc1oc(-c2cccs2)nc1CN1CCC(CO)(CCOc2ccccc2)CC1,14.4,-6.2,13.4*,2.2,-11.8,12.6
CCc1cc(C(=O)N2CCN(S(=O)(=O)c3ccccc3F)CC2)sc1C,.,-3.6,+,3.0,-6.6,-5.9
O=c1[nH][nH]c2c1[C@H](CCc1cccc(Cl)c1)O[C@H](C1CCCC1)C2,.,-3.9,.,.,10.3,.
COc1ccc(CCNC(=O)c2cc(S(=O)(=O)N3CCOCC3)cn2C)cc1OC,.,-1.6,2.3,5.7,1.4,3.0
COC(=O)[C@]12CCCCC=C1N(CCC1=CCCCC1)C(=O)[C@H](CC(=O)N1CCN(C(=O)C3CC3)CC1)C2,.,0.8,.,.,7.7,.
O=C(CNC(=O)OCc1ccccc1)NC1CCCCCC1,-22.4,5.1,17.3*,-2.1,-2.1,-3.8
Cc1cccc(-n2c(O)c(C=Nc3ccccc3O)c3ccccc3c2=O)n1,.,-2.5,-8.6,10.4,-10.1,-18.2
Fc1ccc(-c2nc3c4ccccc4ccn3c2CC2CCCCC2)cc1,.,-0.8,.,.,2.8,.
Cc1ccc(-c2nc3ccc(Cl)cn3c2Cc2cccc(Cl)c2)cc1,.,-1.5,.,.,1.1,.
SMILES,TLR4 MyD88 comp,m5-HT2A agonist,LANA-H2A inh,TLR9-MyD88 inh,NOD2-RIPK2 inh,Rtt109 HAT inh
CN(c1ccc(Cl)cc1)c1cc2c(c3c1ccn3C)C1CCC2O1 (stereo unspecified),.,3.4,.,.,-1.5,.
O=C(CCN1CCc2ccccc2C(c2ccccc2)C1)c1ccc2c(c1)OCCO2 (stereo unspecified),0.5,-8.1,-6.7,4.4,11.1,14.0
O=C(c1ccccc1)c1ccc(O)cc1O,-13.5,0.9,44.6*,-1.1,-8.8,3.0
Oc1ccccc1CNc1cnc2ccccc2c1,3.8,-4.0,20.1*,1.8,-5.1,56.7*
COCCCn1c(=NC(=O)c2ccccc2)c(C#N)cc2c(=O)n3cccc(C)c3nc21,.,0.6,27.4*,-16.1,-11.6,-58.8
CC(=O)Oc1ccc(N2C(=O)C3C(C2=O)C2C=CC3C23CC3)cc1[N+](=O)[O-] (stereo unspecified),-6.1,3.7,10.6*,-4.6,-9.6,-0.5
CN(C)CCCN1c2ccccc2Sc2ccc(Cl)cc21,-9.0,1.9,2.8*!,-0.7,-7.5,5.3
CCn1c(SCC(=O)Nc2ccc(OC)c(OC)c2)nnc1-c1cccs1,-3.5,0.9,6.8,-10.1,1.6,0.5
OC(COCc1ccccc1)CN1CCc2ccccc2C1 (stereo unspecified),-6.0,-7.0,-1.8,-4.2,0.5,4.2
COc1ccc(OCC(=O)Nc2ccc(C(=O)Nc3ccccc3C(=O)O)cc2)cc1,.,7.1,-7.0,-0.5,-2.1,3.4
CSc1nnc(-c2cc3c(s2)-c2ccccc2CC3)o1,-19.4,-1.8,0.0,-4.3,4.0,-3.1
COc1ccc(C(=O)N2CCOC2CNC(=O)C(=O)NCc2ccco2)cc1 (stereo unspecified),-19.7,2.5,+,-6.0,2.1,0.7
Cc1cc(-c2cccs2)c2c(N)c(C(=O)c3ccc4c(c3)OCO4)sc2n1,9.2,-0.3,1.9,18.3,-1.7,-3.5
O=C(Nc1ccc(S(=O)(=O)Nc2cnc3ccccc3n2)cc1)c1cc(F)c(F)cc1Cl,.,2.7,22.3*,-2.1,0.4,2.3
CC1CC(OC(=O)C(O)c2ccccc2)CC(C)(C)N1C (stereo unspecified),.,3.6,17.4*,13.1,-3.0,-2.2
CC(C)NS(=O)(=O)c1ccc(OCC(=O)N2CCCC2)cc1,-2.8,1.1,6.3,-0.6,1.6,-1.7
COc1cccc(-c2cnc3c(NC(C)=O)cc(-c4ccc(S(C)(=O)=O)cc4)cn23)c1,.,-0.5,.,.,-4.2,.
COc1ccc(NC(=O)/C(Cl)=C(/Cl)S(=O)(=O)Cc2ccc(C)cc2)cn1,5.8,-6.8,.,26.6*,75.0*,-4.1
O=C(C1CC1)N1CCc2cc(S(=O)(=O)NCCCN3CCCCC3)ccc21,.,-2.2,-1.0,-10.6,-0.4,5.9
Cc1[nH]c(=S)[nH]c(=O)c1CCCO,-9.3,4.3,17.7*,-9.6,1.5,8.2
